Measured values: PubChem BioAssay AID1159580 (chemical genetic matrix, 2015)
Screen size: about 5,500 compounds; about 2,000 (36%) were called active. Roughly 18% stayed inconclusive and do not appear here. No stated cut-off is given here; in the data, active means normalized growth mostly below about 0.91 (no sharp cut-off); inconclusive means no clear call, values can overlap the other calls; inactive means mostly above about 0.92. The list shows a part of the results.

Experiment: chemical genetic growth profiling, strain panel (AID 1159580);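 further: tested at 20 µM; growth read once vehicle control cultures reached saturation at 30 °C; 1 = growth at the plate median or of vehicle wells; lower values mean less growth of the strain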
Details: growth OD

Measured: normalized growth

CCCC1O[C@@H]2CC3C4CCC5=CC(=O)C=CC5(C)C4[C@@H](O)CC3(C)[C@]2(C(=O)CO)O1 (some centres not stated)
inactive: S. cerevisiae deletion strains, locus YJR075W, strain HOC1, hits give low values 1 | S. cerevisiae deletion strains, locus YKL009W, strain mrt4, hits give low values 1.03 | S. cerevisiae deletion strains, locus YKL068W, hits give low values 1 | S. cerevisiae deletion strains, locus YKL085W, strain MDH1 (second series), hits give low values 0.994 | S. cerevisiae deletion strains, locus YKL085W, strain MDH1, hits give low values 0.994 | S. cerevisiae deletion strains, locus YKL160W, strain elf1, hits give low values 1.01 | S. cerevisiae deletion strains, locus YKL190W, strain CNB1, hits give low values 0.995 | S. cerevisiae deletion strains, locus YKR001C, strain vps1, hits give low values 0.997 | S. cerevisiae deletion strains, locus YKR026C, strain gcn3, hits give low values 1.01 | S. cerevisiae deletion strains, locus YKR091W, strain srl3, hits give low values 1 | S. cerevisiae deletion strains, locus YLL001W, strain dnm1, hits give low values 1.02 | S. cerevisiae deletion strains, locus YLL026W, hits give low values 1.01 | S. cerevisiae deletion strains, locus YLL041C, strain sdh2, hits give low values 1.01 | S. cerevisiae deletion strains, locus YLR027C, strain aat2, hits give low values 1 | S. cerevisiae deletion strains, locus YLR039C, strain RIC1, hits give low values 1.02 | S. cerevisiae deletion strains, locus YLR058C, strain SHM2, hits give low values 1 | S. cerevisiae deletion strains, locus YLR102C, strain apc9, hits give low values 1.02 | S. cerevisiae deletion strains, locus YLR113W, strain HOG1, hits give low values 0.931 | S. cerevisiae deletion strains, locus YLR221C, strain rsa3, hits give low values 0.986 | S. cerevisiae deletion strains, locus YLR258W, strain gsy2, hits give low values 1.02 | S. cerevisiae deletion strains, locus YLR262C, strain YPT6 (second series), hits give low values 1 | S. cerevisiae deletion strains, locus YLR262C, strain YPT6, hits give low values 1 | S. cerevisiae deletion strains, locus YLR268W, strain sec22, hits give low values 1 | S. cerevisiae deletion strains, locus YLR320W, strain mms22, hits give low values 1.01 | S. cerevisiae deletion strains, locus YLR330W, strain CHS5, hits give low values 1 | S. cerevisiae deletion strains, locus YLR342W, strain FKS1 (second series), hits give low values 1.02 | S. cerevisiae deletion strains, locus YLR342W, strain FKS1, hits give low values 1.01 | S. cerevisiae deletion strains, locus YLR357W, strain rsc2, hits give low values 1.03 | S. cerevisiae deletion strains, locus YLR370C, strain arc18, hits give low values 1.01 | S. cerevisiae deletion strains, locus YLR371W, strain rom2, hits give low values 1.02 | S. cerevisiae deletion strains, locus YLR384C, strain iki3, hits give low values 1.01 | S. cerevisiae deletion strains, locus YLR418C, strain cdc73, hits give low values 0.978 | S. cerevisiae deletion strains, locus YML016C, strain PPZ1, hits give low values 1.01 | S. cerevisiae deletion strains, locus YML032C, strain rad52, hits give low values 1.04 | S. cerevisiae deletion strains, locus YML120C, strain ndi1, hits give low values 1 | S. cerevisiae deletion strains, locus YML124C, strain tub3, hits give low values 1.01 | S. cerevisiae deletion strains, locus YMR058W, strain fet3, hits give low values 1 | S. cerevisiae deletion strains, locus YMR078C, strain ctf18, hits give low values 1.02 | S. cerevisiae deletion strains, locus YMR125W, strain sto1, hits give low values 1 | S. cerevisiae deletion strains, locus YMR129W, hits give low values 1.01 | S. cerevisiae deletion strains, locus YMR205C, strain PFK2, hits give low values 1 | S. cerevisiae deletion strains, locus YMR223W, strain ubp8, hits give low values 1.03 | S. cerevisiae deletion strains, locus YMR231W, strain pep5, hits give low values 1.01 | S. cerevisiae deletion strains, locus YMR263W, strain SAP30, hits give low values 0.999 | S. cerevisiae deletion strains, locus YMR307W, strain GAS1, hits give low values 1.06 | S. cerevisiae deletion strains, locus YNL067W, strain RPL9B, hits give low values 0.99 | S. cerevisiae deletion strains, locus YNL071W, strain lat1, hits give low values 1 | S. cerevisiae deletion strains, locus YNL128W, strain TEP1, hits give low values 1 | S. cerevisiae deletion strains, locus YNL153C, strain GIM3, hits give low values 0.992 | S. cerevisiae deletion strains, locus YNL183C, strain NPR1, hits give low values 0.962 | S. cerevisiae deletion strains, locus YNL209W, strain ssb2, hits give low values 1.02 | S. cerevisiae deletion strains, locus YNL233W, strain BNI4, hits give low values 1.01 | S. cerevisiae deletion strains, locus YNL248C, strain rpa49, hits give low values 1.04 | S. cerevisiae deletion strains, locus YNL250W, strain rad50, hits give low values 1.02 | S. cerevisiae deletion strains, locus YNL271C, strain bni1, hits give low values 1.02 | S. cerevisiae deletion strains, locus YNL298W, strain CLA4, hits give low values 1.02 | S. cerevisiae deletion strains, locus YNL307C, strain MCK1, hits give low values 1.03 | S. cerevisiae deletion strains, locus YNL322C, strain KRE1 (second series), hits give low values 1.01 | S. cerevisiae deletion strains, locus YNL322C, strain KRE1, hits give low values 1 | S. cerevisiae deletion strains, locus YNR049C, strain mso1, hits give low values 0.997 | S. cerevisiae deletion strains, locus YNR052C, strain pop2, hits give low values 1.02 | S. cerevisiae deletion strains, locus YOL006C, strain TOP1, hits give low values 1 | S. cerevisiae deletion strains, locus YOL012C, strain htz1 1.19 | S. cerevisiae deletion strains, locus YOL147C, strain pex11, hits give low values 1.02 | S. cerevisiae deletion strains, locus YOR001W, strain rrp6, hits give low values 0.975 | S. cerevisiae deletion strains, locus YOR061W, strain CKA2, hits give low values 1 | S. cerevisiae deletion strains, locus YOR069W, strain VPS5, hits give low values 1 | S. cerevisiae deletion strains, locus YOR070C, strain gyp1, hits give low values 1.01 | S. cerevisiae deletion strains, locus YOR080W, strain dia2, hits give low values 0.999 | S. cerevisiae deletion strains, locus YOR083W, strain WHI5, hits give low values 0.991 | S. cerevisiae deletion strains, locus YOR106W, strain vam3, hits give low values 1.03 | S. cerevisiae deletion strains, locus YOR136W, strain idh2, hits give low values 1.03 | S. cerevisiae deletion strains, locus YOR144C, strain elg1, hits give low values 1.01 | S. cerevisiae deletion strains, locus YOR184W, strain ser1, hits give low values 1.05 | S. cerevisiae deletion strains, locus YOR231W, strain MKK1, hits give low values 0.961 | S. cerevisiae deletion strains, locus YOR265W, strain rbl2, hits give low values 1 | S. cerevisiae deletion strains, locus YOR270C, strain vph1, hits give low values 1.06 | S. cerevisiae deletion strains, locus YOR290C, strain snf2, hits give low values 1.03 | S. cerevisiae deletion strains, locus YOR316C, strain cot1, hits give low values 1.02 | S. cerevisiae deletion strains, locus YPL051W, strain arl3, hits give low values 0.998 | S. cerevisiae deletion strains, locus YPL055C, strain LGE1, hits give low values 0.999 | S. cerevisiae deletion strains, locus YPL078C, strain atp4, hits give low values 1.02 | S. cerevisiae deletion strains, locus YPL106C, strain sse1, hits give low values 1.08 | S. cerevisiae deletion strains, locus YPL240C, strain hsp82, hits give low values 0.995 | S. cerevisiae deletion strains, locus YPL241C, strain CIN2, hits give low values 0.998 | S. cerevisiae deletion strains, locus YPL256C, strain CLN2, hits give low values 1.03 | S. cerevisiae deletion strains, locus YPR119W, strain clb2, hits give low values 1.01 | S. cerevisiae deletion strains, locus YPR141C, strain kar3, hits give low values 1.02 | S. cerevisiae deletion strains, locus YPR163C, strain tif3, hits give low values 1.03 | S. cerevisiae deletion strains, locus YPR167C, strain met16, hits give low values 1.02 | S. cerevisiae deletion strains, strain wtn01, hits give low values 0.984 | S. cerevisiae strains, strain wild type, hits give low values 0.999
